Sampled rows, rich in hits. Any-hit rate of the full collection: about 1.3%.
SRC1 inh = SRC1 coactivator transcriptional activity inhibitors, primary screen, cell-based, luminescence. Nuclear receptor coactivator 1 (Homo sapiens), Q15788. inhibition, % at 3.6 µM. HEK293 GAL4-SRC1 luciferase reporter. AID 588354, 2011. 0.12% of 360,000 active;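 active = inhibition above the campaign mean plus 3 SD, with each screening campaign given its own cutoff, cut at about 60% in these data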;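 note: 0% = DMSO treated cells and 100% = gossypol at 36 µM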
SRC2 inh = inhibition of GAL4-SRC2 driven luciferase reporter, primary screen, SRC2 inhibitor project, cell-based, luminescence; Nuclear receptor coactivator 2 (Homo sapiens), Q15596; HEK293 GAL4-SRC2 luciferase reporter; inhibition, % at 9 µM; 0.17% of 370,000 active; AID 651957, 2012;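 active = inhibition above the mean inhibition of all tested compounds plus 3 SD, set per campaign, cut at about 52% in these data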;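 note: 0% = DMSO treated cells and 100% = cells given Gossypol at 36 µM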
SRC3 inh = SRC3 coactivator transcriptional activity inhibitors, primary screen, cell-based, luminescence | HEK293 GAL4-SRC3 luciferase reporter | Nuclear receptor coactivator 3 (Homo sapiens), Q9Y6Q9 | 0.17% of 360,000 active | inhibition, % at 3.6 µM;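 active = inhibition above a per-campaign cutoff, the mean of all compounds plus 3 SD, cut at about 60% in these data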;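 note: 0% = DMSO-treated cells and 100% = gossypol-treated cells at 36 µM; higher means less SRC3-driven luciferase light from the GAL4 reporter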
Gli-Sufu block = Gli-Sufu pathway antagonists, primary screen, luciferase luminescence, Sufu-KO-LIGHT cells, uHTS; Sufu-KO-LIGHT fibroblasts, Gli luciferase reporter luminescence; inhibition, % at 5 µM; 0.74% of 340,000 active; AID 588413, 2011;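 active = inhibition above about 55%, limit read from the data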;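 note: 0% = DMSO-treated cells and 100% = wells with medium but no cells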
COUP-TFII inh = NR2F2 transcriptional activity inhibitors, primary screen, cell-based, luciferase reporter, HEK293T, luminescence. COUP transcription factor 2 (Homo sapiens), P24468. HEK293T NGFI-A luciferase reporter. inhibition, % at 8.6 µM. 0.7% of 370,000 active;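 active = inhibition above a per-plate cutoff, mean inhibition of test wells between control levels plus 3 SD, cut at about 38% in these data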;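 note: cells cotransfected with COUP-TFII expression vector driving the NGFI-A reporter; 0% = median of COUP-TF2 test wells and 100% = reporter-only cells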
NR5A2 inv ag = LRH-1 (NR5A2) inverse agonists, primary screen, cell-based, luminescence, HEK293T, StAR-luciferase reporter; inhibition, % at 3.6 µM; AID 602396, 2012; LRH-1 transfected, 24 h; 0.13% of 360,000 active;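 active = inhibition above the mean inhibition of all tested compounds plus 3 SD, cut at about 73% in these data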;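 note: 0% = DMSO wells and 100% = reporter-only cells lacking LRH-1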
Target sequence (O00482 whole entry, looked up): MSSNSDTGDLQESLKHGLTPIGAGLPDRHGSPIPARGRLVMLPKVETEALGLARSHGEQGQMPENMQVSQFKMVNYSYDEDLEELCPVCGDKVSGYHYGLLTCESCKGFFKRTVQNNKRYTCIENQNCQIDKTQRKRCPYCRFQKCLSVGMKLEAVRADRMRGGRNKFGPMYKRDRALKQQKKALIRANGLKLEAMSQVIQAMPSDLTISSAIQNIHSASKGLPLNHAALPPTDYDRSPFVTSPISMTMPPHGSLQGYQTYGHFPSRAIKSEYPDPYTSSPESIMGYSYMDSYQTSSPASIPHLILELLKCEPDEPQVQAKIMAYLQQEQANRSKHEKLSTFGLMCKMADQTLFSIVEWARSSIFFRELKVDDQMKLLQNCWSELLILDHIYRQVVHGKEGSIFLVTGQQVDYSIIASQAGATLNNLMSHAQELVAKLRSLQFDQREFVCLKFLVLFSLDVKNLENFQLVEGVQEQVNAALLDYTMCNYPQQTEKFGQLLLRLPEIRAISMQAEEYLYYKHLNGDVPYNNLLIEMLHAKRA
Gli antag conf = Gli-SUFU pathway antagonists, confirmation, single concentration, luciferase luminescence, Sufu-KO-LIGHT cells; shares compounds with Gli-Sufu block; Gli luciferase reporter; inhibition, % at 5 µM; 40% of 2,500 active; AID 602428, 2012;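 active = mean inhibition at 5 µM reaching about 45%, limit read from the data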;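 note: plate controls were DMSO-treated cells for no effect and wells lacking cells for full effect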
Gli cytotox = cytotoxicity in Sufu-KO-LIGHT cells, confirmation, cytotoxicity control for Gli-SUFU antagonist project, cell-based, ATP luminescence, single concentration. shares compounds with Gli-Sufu block. cytotoxicity, % at 5 µM. 32% of 2,500 active. AID 651994, 2013;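 active = mean cytotoxicity at 5 µM above about 25%, limit read from the data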;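 note: cells exposed to compound overnight for roughly 16 to 18 hours; plate controls were DMSO wells with cells for no effect and medium without cells for full effect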
Wnt3a counter = Wnt3a reporter signal inhibition, confirmation, counter-screen for Gli-SUFU antagonist project, Wnt-LIGHT cells, luminescence, single concentration; shares compounds with Gli-Sufu block; Wnt3a-driven luciferase reporter; inhibition, % at 6.25 µM; 20% of 2,500 active; AID 651995, 2013;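 active = mean inhibition above about 25%, limit read from the data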
Active calls of the source: *; . = no result shown.

SMILES | SRC1 inh | SRC2 inh | SRC3 inh | Gli-Sufu block | COUP-TFII inh | NR5A2 inv ag | Gli antag conf | Gli cytotox | Wnt3a counter
C/C(=N\Nc1cc(N2CCCCC2)nc(C)n1)c1ccc(Br)cc1 | 8 | -7 | 6 | 79* | -4 | -2 | 52* | 45* | 22
O=C(c1cc(COc2ccc3ncccc3c2)on1)N1CCC(O)CC1 | -15 | -22 | -19 | 27 | 24 | -7 | . | . | .
COc1ccc(-c2cc(C(=O)NN=Cc3ccc(-c4ccccc4)cc3)[nH]n2)cc1 | . | -12 | . | . | 13 | . | . | . | .
O=C(N/N=C/c1ccccc1)c1ccc(CN2C(=O)c3cccc4cccc2c34)cc1 | -14 | -21 | -11 | 2 | -2 | -1 | . | . | .
COc1ccc(/C=N\N2CCN(Cc3ccccc3Cl)CC2)cc1 | 14 | 9 | -6 | 50 | 10 | 28 | 12 | 16 | -27
CC(=O)C1(C(=O)N2CCOCC2)CC(c2ccccc2C(F)(F)F)=NO1 (stereo not drawn) | . | -3 | . | . | 8 | . | . | . | .
COC(=O)c1cc2c(c3c4cc(F)ccc4n(S(=O)(=O)c4ccc(C)cc4)c13)C(=O)N(Cc1ccccc1OC)C2 | . | 8 | . | . | -5 | . | . | . | .
Cc1nc2ccc(NS(=O)(=O)c3ccc(F)c(C)c3)cc2[nH]1 | 22 | 22 | 20 | 62* | 32 | 18 | 49* | 21 | 27*
CSc1nn(CCC#N)c(=O)[nH]c1=O | . | 16 | . | . | -14 | . | . | . | .
CCCOc1ccccc1C1CC(=O)Nc2cc3c(cc21)OCCO3 (stereo not drawn) | 6 | . | 18 | 66* | . | 9 | 65* | 60* | -10
O=C(CCN1CCN(C/C=C/c2ccccc2)CC1)Nc1ccc(Cl)cc1 | -7 | 8 | -6 | 55 | 10 | -6 | 15 | 24 | -32
CC(c1ccc(F)cc1)n1cc(C(=O)NCCN(C)C)nn1 (stereo not drawn) | 0 | -1 | 19 | 57* | -7 | 4 | 29 | 21 | 6
CCN(CC)C(=O)c1ccc(S(=O)(=O)N2CCC(c3nc4ccccc4s3)CC2)cc1 | 0 | 13 | 32 | 59* | 11 | -7 | 42 | 10 | 3
Cc1oc(-c2ccc(Cl)cc2)nc1CS(=O)CC(=O)NCc1ccccc1 (stereo not drawn) | -5 | -17 | -28 | -25 | 2 | 10 | . | . | .
O=C(NCc1cccnc1)c1ccc(-c2ccc(Cl)cc2)o1 | 0 | 8 | 1 | -4 | -6 | -8 | . | . | .
O=C(OCC#CCSc1nnc(-c2cccc3ncccc23)o1)c1ccc(F)cc1 | . | . | . | . | 10 | . | . | . | .
CC(C)CCNC(=O)C1CCCN(S(=O)(=O)c2ccc3c(c2)CC(C)N3C(=O)C2CC2)C1 (stereo not drawn) | 14 | -19 | -1 | 57* | -2 | 10 | 32 | 4 | -31
COc1ccc(N2CCN(C(C)C(=O)N3CC(C)OC(C)C3)CC2)cc1 (stereo not drawn) | -9 | 18 | -2 | 54 | 7 | 12 | 13 | 6 | -2
CCOC(=O)c1c(C)[nH]c(C(=O)Cn2nnc(-c3ccc(Cl)cc3)n2)c1C | 4 | 3 | 16 | 56* | 6 | -7 | 12 | 13 | -11
COc1ccc(-c2csc(NC(=O)c3ccccc3F)n2)cc1 | 8 | -10 | -30 | -6 | 9 | -20 | . | . | .
CC(=O)c1ccc(NC(=O)CSC(C)C)cc1 | -43 | -39 | -27 | 99* | -19 | -54 | -1 | 28* | -34
CCN=c1scc(-c2ccc(F)cc2)n1/N=C/c1ccccn1 | -95 | -42 | -78 | -13 | -11 | -137 | . | . | .
CCOC(=O)C(C)Oc1cccc2c(=O)n(CC(=O)NCCc3ccccc3)ccc12 (stereo not drawn) | 10 | 5 | 17 | 2 | 25 | -15 | . | . | .
CC1CCC(NC(=O)c2cccc(S(=O)(=O)N3CCN(c4ccccc4)CC3)c2)CC1 (stereo not drawn) | 1 | -14 | -12 | 50 | 11 | 0 | 47* | 25 | -30
O=C(N[C@@H]1C/C=C\C[C@H](CC(=O)N(CCO)Cc2ccccc2)C(=O)N[C@@H](Cc2ccccc2)COC1=O)OCC1c2ccccc2-c2ccccc21 | -15 | -13 | 0 | 40 | 15 | -27 | . | . | .
SMILES | SRC1 inh | SRC2 inh | SRC3 inh | Gli-Sufu block | COUP-TFII inh | NR5A2 inv ag | Gli antag conf | Gli cytotox | Wnt3a counter
COc1ccc(C2CC(C(F)(F)F)n3nc(C(=O)N(C)Cc4cn(C)nc4C)c(Cl)c3N2)cc1 (stereo not drawn) | -17 | 5 | 22 | 0 | 10 | 2 | . | . | .
COC(=O)c1ccc(/C=N/Nc2nc(C)c(C)s2)cc1 | -89 | -61 | -87 | -57 | -28 | -45 | . | . | .
CCN1C(=O)CCN(C2CCCC2)c2nc(Nc3ccc(C(=O)NC4CCN(C)CC4)cc3OC)ncc21 | -22 | -149 | 1 | 71* | -122 | 40 | 60* | 24 | -87
Cc1ccc(C[n+]2cc(-c3ccc(Cl)cc3)n3c2CCC3)cc1 | 17 | 1 | 14 | 77* | 30 | 22 | 79* | 32* | 19
CC(C)(C)NC(=O)C(=O)NNC(=O)c1cccc(F)c1 | -29 | -29 | -29 | 84* | -26 | -30 | -1 | 9 | -28
CC(c1cc(F)ccc1O)c1c[nH]c2ccccc12 (stereo not drawn) | . | -9 | . | . | 9 | . | . | . | .
C[C@@H]1CN(c2ccc(N3CCN(C(=O)OC(C)(C)C)C[C@@H]3C)cc2C#N)C[C@H](C)O1 | . | 2 | . | . | 10 | . | . | . | .
O=C(OCCOc1cccc(Cl)c1)c1cc(S(=O)(=O)N2CCCCC2)ccc1N1CCOCC1 | -27 | 13 | 19 | 64* | 15 | -13 | 66* | 36* | 19
Cc1cc(Cl)c2oc(C(=O)N3CCN(c4ccncc4)CC3)c(C)c2c1 | 4 | -8 | -6 | 68* | -6 | -17 | 26 | 23 | -36
CC(C)C[C@H]1COc2cc(NCCO)ccc2S(=O)(=O)N1 | . | -19 | . | . | -6 | . | . | . | .
Cc1ccc(C(C#N)c2ccc3c(C(F)(F)F)cc(C(F)(F)F)nc3n2)cc1 (stereo not drawn) | -9 | -21 | -16 | 53 | -9 | 20 | 59* | 15 | 52*

Assay outcomes (PubChem)
